Data from PubChem BioAssay (EPA / NIEHS).
Active and inactive are the calls of the source. The calls were made as follows: active = hit-call score of the fitted dose curve at least 0.9, where 1 is the maximum; inactive = score below 0.9.

Columns and labels:
[1] = ATG_GLI_CIS: Attagene CIS-FACTORIAL HepG2 Assay for human Zinc Finger Protein GLI1 (AID 2282945); conditions: HepG2, Attagene cis-factorial reporter mRNA, GLI element; actives raise or lower the signal
In short: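 Transiently transfected HepG2 cells report endogenous transcription factor activity via cis-element-driven reporter units. After 24 h compound exposure, reporter mRNA was measured by RT-PCR with capillary electrophoresis; bidirectional fitting against DMSO baseline.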

[2] = ATG_ISRE_CIS: Attagene CIS-FACTORIAL HepG2 Assay for human Interferon Regulatory Factor 1 (IRF1) binding to an Interferon-Stimulated Response Element (ISRE) (AID 2282948); conditions: HepG2 ISRE cis-reporter (Attagene), mRNA transcription readout; actives raise or lower the signal
In short: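 Read-out: fluorescent RT-PCR products resolved by capillary electrophoresis, reporting endogenous transcription factor activity via ISRE-driven reporter mRNA in transfected HepG2 cells dosed for 24 h; gain or loss fitted relative to DMSO.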

[3] = ATG_M_32_CIS: Attagene CIS-FACTORIAL HepG2 Assay for M32 Transcription Factor (Internal Marker) (AID 2282949); conditions: HepG2 Attagene cis-factorial M32 reporter, mRNA; actives raise or lower the signal;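 also: background control marker of the multiplexed CIS panel rather than a real target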
In short: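 HepG2 transfectants (cis-regulated reporter transcription units) dosed 24 h. Reporter mRNA by RT-PCR plus CE, analysed as gain or loss relative to DMSO.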

[4] = ATG_M_06_CIS: Attagene CIS-FACTORIAL HepG2 Assay for M06 Transcription Factor (Internal Marker) (AID 2282950); conditions: HepG2 Attagene CIS-FACTORIAL M06 internal marker reporter; actives raise or lower the signal
In short: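 Measured 24 h post-dosing in transiently transfected HepG2 cells, this internal-marker endpoint reports reporter mRNA via RT-PCR with fluorescent primer extension and capillary electrophoresis. DMSO served as negative control and baseline for bidirectional fitting.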

[5] = biological target: Heat shock factor protein 1 (Homo sapiens) (UniProt Q00613); assay: ATG_HSE_CIS: Attagene CIS-FACTORIAL HepG2 Assay for human Heat Shock Transcription Factor 1 (HSE) (AID 2282953); conditions: HepG2 HSE cis-reporter, Attagene RNA transcription; actives raise or lower the signal
In short: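 Reporter mRNA induction in HepG2 is measured 24 h after dosing, using transiently transfected multiplexed cis-regulated reporter units. Signal comes from capillary electrophoresis of labelled RT-PCR products, with DMSO as negative control.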

[6] = ATG_MRE_CIS: Attagene CIS-FACTORIAL HepG2 Assay for human Metal Responsive Element (MRE) (AID 2282954); conditions: HepG2 MRE cis-reporter transcription, Attagene multiplex; actives raise or lower the signal
In short: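 Measured here is mRNA induction from an MRE cis-element reporter in HepG2 after 24 h, quantified by fluorescence of labelled RT-PCR products on capillary electrophoresis; gain- and loss-of-signal fits use DMSO as baseline.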

[7] = ATG_PBREM_CIS: Attagene CIS-FACTORIAL HepG2 Assay for human Phenobarbital-responsive Enhancer Module (PBREM) (AID 2282955); conditions: HepG2 PBREM cis-reporter, Attagene multiplexed transcription; actives raise or lower the signal
In short: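 Readout: reporter mRNA, fluorescent RT-PCR fragments separated by capillary electrophoresis. System: HepG2 transiently transfected with cis-regulated reporter units. Exposure: 24 h. Analysis: bidirectional, DMSO baseline.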

[8] = biological target: Paired box protein Pax-6 (Homo sapiens) (UniProt P26367); assay: ATG_Pax6_CIS: Attagene CIS-FACTORIAL HepG2 Assay for human Paired Box 6 (PAX6) (AID 2282956); conditions: HepG2 CIS-FACTORIAL PAX6 reporter transcription, RNA readout; actives raise or lower the signal
In short: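 Readout: reporter transcript fluorescence after RT-PCR and capillary electrophoresis. Cells: HepG2, transiently transfected with cis-regulated MRTUs. Exposure 24 h. Gain or loss of signal fitted bidirectionally relative to DMSO.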

[9] = ATG_PXRE_CIS: Attagene CIS-FACTORIAL HepG2 Assay for human Pregnane X Receptor Element (PXRE) (AID 2282957); conditions: HepG2 Attagene CIS-FACTORIAL PXRE reporter, mRNA; actives raise or lower the signal
In short: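 Using HepG2 transfected with multiple reporter transcription units, endogenous factor-driven transcription was scored as reporter mRNA after 24 h exposure.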

[10] = ATG_PPRE_CIS: Attagene CIS-FACTORIAL HepG2 Assay for human Peroxisome Proliferator-activated Response Element (PPRE) (AID 2282958); conditions: HepG2 PPRE cis-element reporter, Attagene transcription factor profiling; actives raise or lower the signal
In short: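 After human HepG2 hepatoma cells were transiently transfected with cis-promoter reporter constructs, they were exposed to test chemicals for 24 hours. Reporter RNA was then reverse-transcribed, PCR-amplified, FAM-labeled, HpaI-digested and quantified by capillary electrophoresis.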

[11] = ATG_RORE_CIS: Attagene CIS-FACTORIAL HepG2 Assay for human RAR-related Orphan Receptor Element (RORE) (AID 2282959); conditions: HepG2 Attagene cis-factorial RORE reporter, mRNA; actives raise or lower the signal
In short: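 Measured here: transcript induction of a cis-regulated reporter in HepG2 cells transiently transfected via FuGene 6. After 24 h, RNA was processed by RT-PCR and fluorescent capillary electrophoresis; DMSO defined baseline activity.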

[12] = ATG_Sox_CIS: Attagene CIS-FACTORIAL HepG2 Assay for human SRY-box transcription factor (SOX) (AID 2282960); conditions: HepG2 Attagene cis-factorial SOX reporter, mRNA; actives raise or lower the signal
In short: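 Using transiently transfected HepG2 cells, reporter transcription driven by cis elements was assessed 24 h after dosing. Signal was fluorescence of capillary-separated RT-PCR products, with DMSO defining baseline activity.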

[13] = ATG_SREBP_CIS: Attagene CIS-FACTORIAL HepG2 Assay for human Sterol Regulatory Element Binding (SREBP) (AID 2282962); conditions: HepG2 Attagene cis-factorial SREBP reporter, mRNA; actives raise or lower the signal
In short: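 Readout: fluorescent reporter-transcript peaks resolved by capillary electrophoresis after RT-PCR. Cells were human HepG2 carrying transfected cis-promoter reporter constructs, dosed for 24 h. Gain or loss of signal was fitted against DMSO controls.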

[14] = biological target: Signal transducer and activator of transcription 3 (Homo sapiens) (UniProt P40763); assay: ATG_STAT3_CIS: Attagene CIS-FACTORIAL HepG2 Assay for human Signal Transducer and Activator of Transcription 3 (STAT3) (AID 2282963); conditions: HepG2, Attagene cis-factorial STAT3 reporter transcription; actives raise or lower the signal
In short: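 Fluorescence intensity of 6-FAM-labelled reporter fragments, separated by capillary electrophoresis after RT-PCR, gave the signal. Cells were HepG2 transfected with cis-element reporter units and treated 24 h; fitting was bidirectional relative to DMSO.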

[15] = ATG_TA_CIS: Attagene CIS-FACTORIAL HepG2 Assay for human TA Basal Promoter (AID 2282964); conditions: HepG2 Attagene CIS-factorial TA basal promoter reporter; actives raise or lower the signal
In short: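 Cis-factorial format in HepG2: reporters report endogenous factors, not chimeric Gal4 fusions. After 24 h treatment, reporter transcripts were measured by RT-PCR-capillary electrophoresis fluorescence, analysed bidirectionally versus DMSO.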

[16] = biological target: Hypoxia-inducible factor 1-alpha (Homo sapiens) (UniProt Q16665); assay: ATG_HIF1a_CIS: Attagene CIS-FACTORIAL HepG2 Assay for human Hypoxia Inducible Factor 1 (HIF1A) (AID 2282951); conditions: HepG2 Attagene cis-factorial HIF1a reporter transcription; actives raise or lower the signal
In short: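 Endogenous-TF cis reporter readout, human HepG2 cells, 24 h incubation; mRNA detected via RT-PCR and capillary electrophoresis fluorescence; DMSO-normalised bidirectional fitting.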

[17] = biological target: Hepatocyte nuclear factor 6 (Homo sapiens) (UniProt Q9UBC0); assay: ATG_HNF6_CIS: Attagene CIS-FACTORIAL HepG2 Assay for human Hepatocyte Nuclear Factor 6 (HNF6) (AID 2282952); conditions: HepG2 Attagene cis-factorial HNF6 reporter transcription; actives raise or lower the signal
In short: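 Using cis-element reporters in HepG2 liver cells, the assay tracks endogenous factor-driven transcription 24 h post-dosing. Signal comes from 6-FAM-labelled, HpaI-digested RT-PCR fragments, with gain or loss scored against DMSO.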

[18] = biological target: Transcription factor Sp1 (Homo sapiens) (UniProt P08047); assay: ATG_Sp1_CIS: Attagene CIS-FACTORIAL HepG2 Assay for human Specificity Protein 1 (Sp1) (AID 2282961); conditions: HepG2 Sp1 cis-reporter transcription, actives raise or lower the signal
In short: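 After transient transfection of HepG2 cells with cis-promoter reporter units and 24 h chemical treatment, reporter transcripts were quantified by RT-PCR and capillary electrophoresis fluorescence. Gain- and loss-of-signal fitted against DMSO.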

[19] = ATG_GRE_CIS: Attagene CIS-FACTORIAL HepG2 Assay for human Glucocorticoid Response Elements (GRE) (AID 2282947); conditions: HepG2 GRE cis-reporter, Attagene multiplex mRNA; actives raise or lower the signal
In short: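 Fluorescence intensity of reporter-specific cDNA fragments, separated by capillary electrophoresis, provides the signal. Constructs carry cis-regulating promoters in transiently transfected HepG2 liver cells; 24 h incubation; fitting is bidirectional against DMSO.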

Measured: AC50

Chain of Paired box protein Pax-6 (Homo sapiens) (P26367 whole entry, looked up): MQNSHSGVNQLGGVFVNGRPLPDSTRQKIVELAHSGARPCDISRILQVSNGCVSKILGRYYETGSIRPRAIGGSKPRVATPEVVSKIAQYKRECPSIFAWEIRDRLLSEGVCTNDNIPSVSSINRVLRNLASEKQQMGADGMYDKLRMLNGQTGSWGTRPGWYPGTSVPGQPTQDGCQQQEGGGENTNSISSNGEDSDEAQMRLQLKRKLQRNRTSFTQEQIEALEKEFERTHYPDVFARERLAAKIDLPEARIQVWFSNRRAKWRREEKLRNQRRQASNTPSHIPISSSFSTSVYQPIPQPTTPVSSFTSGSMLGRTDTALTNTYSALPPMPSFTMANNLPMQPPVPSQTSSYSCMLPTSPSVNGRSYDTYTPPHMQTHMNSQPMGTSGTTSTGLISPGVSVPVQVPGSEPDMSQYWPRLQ
Chain of Transcription factor Sp1 (Homo sapiens) (P08047 whole entry, looked up): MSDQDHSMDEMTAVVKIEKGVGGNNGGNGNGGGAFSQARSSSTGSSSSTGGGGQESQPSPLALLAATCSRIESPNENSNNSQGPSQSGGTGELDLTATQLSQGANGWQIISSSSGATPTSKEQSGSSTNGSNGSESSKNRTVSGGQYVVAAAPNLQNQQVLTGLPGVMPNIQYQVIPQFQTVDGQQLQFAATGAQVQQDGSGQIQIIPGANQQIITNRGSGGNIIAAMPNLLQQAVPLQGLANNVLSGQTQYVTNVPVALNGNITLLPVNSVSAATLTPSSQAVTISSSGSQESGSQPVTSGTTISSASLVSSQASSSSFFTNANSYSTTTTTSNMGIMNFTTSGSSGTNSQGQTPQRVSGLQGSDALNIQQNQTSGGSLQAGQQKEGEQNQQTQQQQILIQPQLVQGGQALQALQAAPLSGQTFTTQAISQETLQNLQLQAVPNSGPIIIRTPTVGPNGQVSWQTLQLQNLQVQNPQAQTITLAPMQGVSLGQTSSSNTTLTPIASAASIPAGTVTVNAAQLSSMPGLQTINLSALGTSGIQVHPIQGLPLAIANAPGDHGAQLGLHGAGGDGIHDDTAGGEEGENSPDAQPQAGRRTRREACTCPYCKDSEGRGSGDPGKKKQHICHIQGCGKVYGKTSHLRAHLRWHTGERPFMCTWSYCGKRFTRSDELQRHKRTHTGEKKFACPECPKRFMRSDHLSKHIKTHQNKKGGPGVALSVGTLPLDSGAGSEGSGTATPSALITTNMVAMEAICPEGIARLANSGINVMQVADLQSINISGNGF
Chain of Heat shock factor protein 1 (Homo sapiens) (Q00613 whole entry, looked up): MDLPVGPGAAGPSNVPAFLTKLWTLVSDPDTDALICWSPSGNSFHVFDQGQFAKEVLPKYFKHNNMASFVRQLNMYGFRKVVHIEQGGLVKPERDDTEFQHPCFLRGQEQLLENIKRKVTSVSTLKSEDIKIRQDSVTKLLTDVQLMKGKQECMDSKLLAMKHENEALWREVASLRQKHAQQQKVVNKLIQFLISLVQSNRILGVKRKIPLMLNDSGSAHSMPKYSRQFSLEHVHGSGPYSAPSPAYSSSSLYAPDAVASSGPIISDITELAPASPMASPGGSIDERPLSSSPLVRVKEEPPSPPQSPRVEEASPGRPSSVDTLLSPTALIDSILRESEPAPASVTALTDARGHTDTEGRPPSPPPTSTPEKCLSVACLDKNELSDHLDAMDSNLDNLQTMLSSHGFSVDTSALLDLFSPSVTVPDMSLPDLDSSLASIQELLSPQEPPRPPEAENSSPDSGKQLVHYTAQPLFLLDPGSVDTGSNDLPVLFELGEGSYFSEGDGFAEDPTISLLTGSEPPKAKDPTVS
Chain of Hepatocyte nuclear factor 6 (Homo sapiens) (Q9UBC0 whole entry, looked up, the tested form may be a part): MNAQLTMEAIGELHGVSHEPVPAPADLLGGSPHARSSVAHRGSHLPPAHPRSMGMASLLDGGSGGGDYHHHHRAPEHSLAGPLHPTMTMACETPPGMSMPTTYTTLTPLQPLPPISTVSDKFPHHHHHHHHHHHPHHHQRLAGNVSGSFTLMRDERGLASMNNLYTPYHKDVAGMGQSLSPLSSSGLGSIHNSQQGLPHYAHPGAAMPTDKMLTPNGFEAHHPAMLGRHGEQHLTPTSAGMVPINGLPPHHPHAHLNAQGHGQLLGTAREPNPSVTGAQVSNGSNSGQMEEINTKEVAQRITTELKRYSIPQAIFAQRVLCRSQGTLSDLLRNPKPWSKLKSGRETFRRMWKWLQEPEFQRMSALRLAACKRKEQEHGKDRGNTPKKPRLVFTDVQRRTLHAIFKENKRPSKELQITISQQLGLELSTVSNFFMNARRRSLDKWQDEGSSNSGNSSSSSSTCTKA
Chain of Hypoxia-inducible factor 1-alpha (Homo sapiens) (Q16665 whole entry, looked up): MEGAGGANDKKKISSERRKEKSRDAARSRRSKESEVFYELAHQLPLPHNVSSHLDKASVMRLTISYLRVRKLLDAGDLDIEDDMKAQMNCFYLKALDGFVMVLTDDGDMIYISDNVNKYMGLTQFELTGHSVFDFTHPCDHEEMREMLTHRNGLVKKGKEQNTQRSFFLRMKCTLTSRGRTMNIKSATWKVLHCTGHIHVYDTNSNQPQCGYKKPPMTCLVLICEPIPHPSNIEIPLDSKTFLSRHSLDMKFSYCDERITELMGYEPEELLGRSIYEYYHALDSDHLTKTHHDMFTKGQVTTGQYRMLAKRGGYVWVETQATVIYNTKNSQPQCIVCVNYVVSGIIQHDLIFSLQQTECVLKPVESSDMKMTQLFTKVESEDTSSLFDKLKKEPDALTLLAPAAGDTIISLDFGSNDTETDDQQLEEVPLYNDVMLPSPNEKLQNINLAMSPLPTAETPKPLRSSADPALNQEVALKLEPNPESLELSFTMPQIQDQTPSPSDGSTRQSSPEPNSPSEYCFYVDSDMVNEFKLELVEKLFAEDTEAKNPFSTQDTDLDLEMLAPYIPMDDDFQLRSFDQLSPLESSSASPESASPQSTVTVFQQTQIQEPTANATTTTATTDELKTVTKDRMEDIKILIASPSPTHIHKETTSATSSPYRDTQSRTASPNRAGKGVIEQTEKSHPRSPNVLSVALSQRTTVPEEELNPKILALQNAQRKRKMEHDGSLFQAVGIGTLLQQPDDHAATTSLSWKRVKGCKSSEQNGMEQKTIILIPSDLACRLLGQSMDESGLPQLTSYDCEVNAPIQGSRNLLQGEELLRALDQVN
Chain of Signal transducer and activator of transcription 3 (Homo sapiens) (P40763 whole entry, looked up, the tested form may be a part): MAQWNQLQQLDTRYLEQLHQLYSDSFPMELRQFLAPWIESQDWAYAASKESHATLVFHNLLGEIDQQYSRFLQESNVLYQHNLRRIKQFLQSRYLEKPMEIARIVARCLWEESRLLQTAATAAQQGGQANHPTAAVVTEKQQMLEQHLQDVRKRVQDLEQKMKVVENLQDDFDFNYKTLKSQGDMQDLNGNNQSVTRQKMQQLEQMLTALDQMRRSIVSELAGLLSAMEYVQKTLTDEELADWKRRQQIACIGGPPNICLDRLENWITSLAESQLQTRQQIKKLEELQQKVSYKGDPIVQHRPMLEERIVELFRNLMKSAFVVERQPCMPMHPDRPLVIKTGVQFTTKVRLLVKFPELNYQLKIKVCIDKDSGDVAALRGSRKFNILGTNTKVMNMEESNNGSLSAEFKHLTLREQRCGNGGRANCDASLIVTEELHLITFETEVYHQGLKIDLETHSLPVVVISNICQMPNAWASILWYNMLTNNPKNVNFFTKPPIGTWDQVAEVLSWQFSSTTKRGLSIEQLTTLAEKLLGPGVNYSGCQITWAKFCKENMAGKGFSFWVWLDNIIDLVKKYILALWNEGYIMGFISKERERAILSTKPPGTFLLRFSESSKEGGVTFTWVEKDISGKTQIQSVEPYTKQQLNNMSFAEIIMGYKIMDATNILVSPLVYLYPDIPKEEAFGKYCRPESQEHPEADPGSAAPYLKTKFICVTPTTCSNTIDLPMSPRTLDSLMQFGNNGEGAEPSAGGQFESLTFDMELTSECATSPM

CCCc1cc(=O)[nH]c(=S)[nH]1
active: [9] 65.4 µM
not listed: [16] | [17] | [18] | [19]
inactive: all other assays above

OC[C@@H](O)[C@@H](O)[C@H](O)[C@H](O)CO
not listed: [4] | [7] | [10] | [17] | [18] | [19]
inactive: all other assays above

CCCCCC(=O)O
active: [9] 53 µM
not listed: [4] | [7] | [17] | [18] | [19]
inactive: all other assays above

Cc1cccc(C)c1O
not listed: [19]
inactive: all other assays above

CN1CCCC1=O
not listed: [7] | [10] | [18] | [19]
inactive: all other assays above

O=[N+]([O-])C(CO)(CO)CO
active: [9] 48.1 µM
not listed: [4] | [6] | [7] | [19]
inactive: all other assays above

Cc1ccc(C(C)C)c(O)c1
active: [9] 34.5 µM
not listed: [4] | [6]
inactive: all other assays above

CC(=O)Oc1ccccc1C(=O)O
active: [9] 26.9 µM
not listed: [4] | [5] | [6] | [7] | [10] | [16] | [17]
inactive: all other assays above

Cc1cccc([N+](=O)[O-])c1C
active: [9] 27.1 µM
not listed: [11] | [18] | [19]
inactive: all other assays above

CCCCCCCCCCCCCCCC
active: [9] 26.1 µM
not listed: [4] | [7] | [11] | [17]
inactive: all other assays above

O=c1c(O)c(-c2ccc(O)c(O)c2)oc2cc(O)cc(O)c12
active: [9] 76.2 µM
not listed: [5] | [10] | [16] | [17] | [18] | [19]
inactive: all other assays above

CC(C)(C)c1cc(O)c(C(C)(C)C)cc1O
active: [1] 114 µM | [2] 114 µM | [3] 40.6 µM | [5] 64.3 µM | [7] 61.6 µM | [8] 34.3 µM | [10] 30.9 µM | [11] 22.6 µM | [12] 114 µM | [18] 65.5 µM | [13] 7.79 µM | [15] 42.2 µM
inactive: [19] | [16] | [9] | [14]

NCC1(Cc2noc(=O)[nH]2)CCCCC1
not listed: [18] | [19]
inactive: all other assays above

COCCOC[C@H](CC1(C(=O)NC2CCC(C(=O)O)CC2)CCCC1)C(=O)Oc1ccc2c(c1)CCC2 (stereo partly drawn)
active: [9] 20.2 µM
not listed: [4] | [17]
inactive: all other assays above
